What all share (test): DAPPL (digital affinity profiling via proximity ligation, sequencing); 10 mM Tris-HCl pH 7.5, 50 mM NaCl, 1 mM DTT, 4% glycerol, room temperature, 30 min; GST-TFs on glutathione beads, 16-mer random dsDNA library, 0.1% formaldehyde crosslink after washing; high values mean tight binding
For test [1], the target named is ETV5 (Homo sapiens, UniProt P41161 1-510). The following applies: protein: recombinant; tags: N-terminal GST; dsDNA, one strand shown. Put shortly:
(§1)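 Human transcription factors fused to GST were expressed in yeast, captured on glutathione beads, given DNA barcodes and pooled with a GST-only negative control. Pools were incubated with 200 nmole of a 16-mer random double-stranded DNA library in Tris/NaCl/DTT/glycerol buffer at room temperature for 30 min. They were then washed, crosslinked with 0.1% formaldehyde, proximity-ligated (BsaI/T4 ligase, 1 h, 37 °C), PCR-amplified and sequenced on an Illumina NextSeq500. Binding signal is each 6-mer's read frequency for a factor divided by its frequency for the GST control.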

The target of test [2] is HSF1 (Homo sapiens, UniProt Q00613 1-529). The conditions noted are these: protein: recombinant; tags: N-terminal GST; chain copies: 3; dsDNA, one strand shown. Put shortly:
as §1

Test [3] addresses T1, SPIC (Homo sapiens, UniProt Q8N5J4 1-248).
T1 sequence: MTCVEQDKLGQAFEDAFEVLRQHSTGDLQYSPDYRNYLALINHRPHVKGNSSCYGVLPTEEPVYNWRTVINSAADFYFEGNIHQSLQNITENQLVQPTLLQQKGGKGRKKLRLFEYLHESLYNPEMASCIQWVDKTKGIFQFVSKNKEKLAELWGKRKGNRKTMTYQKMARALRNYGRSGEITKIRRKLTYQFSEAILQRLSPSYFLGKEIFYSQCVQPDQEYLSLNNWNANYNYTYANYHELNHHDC
The following applies: protein: recombinant; tags: N-terminal GST; dsDNA, one strand shown. Put shortly: as §1

Test [4] addresses ELF4 (Homo sapiens, UniProt Q99607 1-663). The conditions noted are these: protein: recombinant; tags: N-terminal GST; dsDNA, one strand shown. Put shortly:
as §1

For test [5], the target named is T2, ELK4 (Homo sapiens, UniProt P28324-2 1-405).
T2 sequence: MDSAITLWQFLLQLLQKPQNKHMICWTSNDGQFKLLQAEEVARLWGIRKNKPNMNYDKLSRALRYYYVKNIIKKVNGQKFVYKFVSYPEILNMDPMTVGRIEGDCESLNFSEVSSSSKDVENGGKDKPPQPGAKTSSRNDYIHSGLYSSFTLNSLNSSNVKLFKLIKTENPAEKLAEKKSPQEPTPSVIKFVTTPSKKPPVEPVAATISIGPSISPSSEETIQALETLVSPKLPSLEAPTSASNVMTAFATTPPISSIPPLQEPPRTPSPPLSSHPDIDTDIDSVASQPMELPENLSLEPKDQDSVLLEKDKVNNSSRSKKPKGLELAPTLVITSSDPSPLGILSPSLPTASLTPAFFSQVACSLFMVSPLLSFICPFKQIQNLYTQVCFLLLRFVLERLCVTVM
The conditions noted are these: protein: recombinant; tags: N-terminal GST; dsDNA, one strand shown. The essentials: as §1

In test [6] the target is T3, ETV2 (Homo sapiens, UniProt O00321 1-342).
T3 sequence: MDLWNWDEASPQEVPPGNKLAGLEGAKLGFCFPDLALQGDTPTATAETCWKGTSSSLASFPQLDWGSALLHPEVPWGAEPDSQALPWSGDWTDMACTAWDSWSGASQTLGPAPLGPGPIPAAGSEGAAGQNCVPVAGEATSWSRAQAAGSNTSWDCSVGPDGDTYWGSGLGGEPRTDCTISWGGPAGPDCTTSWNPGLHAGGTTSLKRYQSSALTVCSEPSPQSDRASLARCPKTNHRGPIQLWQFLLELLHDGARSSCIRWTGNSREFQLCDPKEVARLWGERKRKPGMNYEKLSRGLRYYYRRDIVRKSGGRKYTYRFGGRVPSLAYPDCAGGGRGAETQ
The following applies: protein: recombinant; tags: N-terminal GST; dsDNA, one strand shown. Put shortly:
as §1

The target in test [7] is CRX (Homo sapiens, UniProt O43186 1-299). The following applies: protein: recombinant; tags: N-terminal GST; dsDNA, one strand shown. The essentials:
as §1

Test [8] addresses ETV1 (Homo sapiens, UniProt P50549 1-477). The following applies: protein: recombinant; tags: N-terminal GST; dsDNA, one strand shown. The essentials: as §1
For test [9], the target named is T4, FEV (Homo sapiens, UniProt Q99581 1-238).
T4 sequence: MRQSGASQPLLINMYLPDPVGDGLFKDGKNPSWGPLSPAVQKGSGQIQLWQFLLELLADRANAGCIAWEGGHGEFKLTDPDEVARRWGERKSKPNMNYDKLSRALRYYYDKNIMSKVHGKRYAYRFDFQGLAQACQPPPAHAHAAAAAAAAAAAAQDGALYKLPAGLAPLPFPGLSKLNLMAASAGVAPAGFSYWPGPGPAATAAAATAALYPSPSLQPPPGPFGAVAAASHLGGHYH
The following applies: protein: recombinant; tags: N-terminal GST; dsDNA, one strand shown. Put shortly: as §1

In test [10] the target is T5, ELF3 (Homo sapiens, UniProt P78545 1-371).
T5 sequence: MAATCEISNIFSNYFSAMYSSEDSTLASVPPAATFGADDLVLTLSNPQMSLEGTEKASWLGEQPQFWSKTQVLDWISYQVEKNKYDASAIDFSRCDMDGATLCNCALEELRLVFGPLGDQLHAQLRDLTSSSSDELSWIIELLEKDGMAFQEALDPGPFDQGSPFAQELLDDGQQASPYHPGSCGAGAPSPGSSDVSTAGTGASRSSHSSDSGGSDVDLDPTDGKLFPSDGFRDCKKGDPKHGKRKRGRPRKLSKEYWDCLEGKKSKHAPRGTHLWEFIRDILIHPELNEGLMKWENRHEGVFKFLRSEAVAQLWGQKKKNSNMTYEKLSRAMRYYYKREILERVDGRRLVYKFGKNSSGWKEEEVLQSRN
The conditions noted are these: protein: recombinant; tags: N-terminal GST; dsDNA, one strand shown. The essentials: as §1

HSF1, sequence (Q00613 whole entry): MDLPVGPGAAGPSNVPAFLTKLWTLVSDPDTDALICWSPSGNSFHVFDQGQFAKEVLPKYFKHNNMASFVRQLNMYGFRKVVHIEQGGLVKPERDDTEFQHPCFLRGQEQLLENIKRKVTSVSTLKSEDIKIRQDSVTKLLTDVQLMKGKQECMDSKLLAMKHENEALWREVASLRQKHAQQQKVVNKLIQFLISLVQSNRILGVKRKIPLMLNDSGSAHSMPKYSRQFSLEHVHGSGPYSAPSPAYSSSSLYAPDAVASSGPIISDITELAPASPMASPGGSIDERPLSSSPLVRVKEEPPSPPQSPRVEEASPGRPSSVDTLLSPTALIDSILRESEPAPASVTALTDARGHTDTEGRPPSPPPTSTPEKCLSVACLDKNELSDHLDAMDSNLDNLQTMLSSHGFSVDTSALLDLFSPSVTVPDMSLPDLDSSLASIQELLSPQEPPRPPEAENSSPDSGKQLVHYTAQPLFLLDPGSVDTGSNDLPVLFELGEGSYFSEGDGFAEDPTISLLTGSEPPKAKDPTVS
ELF4, sequence (Q99607 whole entry): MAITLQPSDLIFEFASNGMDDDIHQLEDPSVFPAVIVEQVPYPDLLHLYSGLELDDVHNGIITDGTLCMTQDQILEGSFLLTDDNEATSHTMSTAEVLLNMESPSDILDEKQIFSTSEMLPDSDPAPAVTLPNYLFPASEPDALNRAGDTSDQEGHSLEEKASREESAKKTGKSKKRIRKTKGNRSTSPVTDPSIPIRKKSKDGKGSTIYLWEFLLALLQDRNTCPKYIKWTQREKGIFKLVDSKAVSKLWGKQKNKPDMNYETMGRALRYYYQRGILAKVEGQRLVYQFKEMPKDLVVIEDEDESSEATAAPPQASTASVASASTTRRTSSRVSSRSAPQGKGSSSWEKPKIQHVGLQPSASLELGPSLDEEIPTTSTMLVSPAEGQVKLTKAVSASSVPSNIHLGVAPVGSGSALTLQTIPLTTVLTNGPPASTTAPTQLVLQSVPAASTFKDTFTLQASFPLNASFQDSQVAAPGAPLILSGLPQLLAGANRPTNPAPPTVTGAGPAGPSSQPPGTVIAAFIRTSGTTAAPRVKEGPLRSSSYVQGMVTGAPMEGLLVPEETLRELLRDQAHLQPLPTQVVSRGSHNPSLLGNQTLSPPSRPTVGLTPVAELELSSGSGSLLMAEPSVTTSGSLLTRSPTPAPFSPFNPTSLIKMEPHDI
CRX, sequence (O43186 whole entry): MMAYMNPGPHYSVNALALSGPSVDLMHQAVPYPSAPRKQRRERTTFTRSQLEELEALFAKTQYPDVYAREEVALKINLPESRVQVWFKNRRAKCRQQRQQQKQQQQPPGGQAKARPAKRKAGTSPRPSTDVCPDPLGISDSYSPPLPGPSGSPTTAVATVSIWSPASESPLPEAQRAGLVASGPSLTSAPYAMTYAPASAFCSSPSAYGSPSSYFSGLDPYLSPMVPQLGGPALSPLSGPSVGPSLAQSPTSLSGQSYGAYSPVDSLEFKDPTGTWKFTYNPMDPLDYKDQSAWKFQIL
ETV1, sequence (P50549 whole entry): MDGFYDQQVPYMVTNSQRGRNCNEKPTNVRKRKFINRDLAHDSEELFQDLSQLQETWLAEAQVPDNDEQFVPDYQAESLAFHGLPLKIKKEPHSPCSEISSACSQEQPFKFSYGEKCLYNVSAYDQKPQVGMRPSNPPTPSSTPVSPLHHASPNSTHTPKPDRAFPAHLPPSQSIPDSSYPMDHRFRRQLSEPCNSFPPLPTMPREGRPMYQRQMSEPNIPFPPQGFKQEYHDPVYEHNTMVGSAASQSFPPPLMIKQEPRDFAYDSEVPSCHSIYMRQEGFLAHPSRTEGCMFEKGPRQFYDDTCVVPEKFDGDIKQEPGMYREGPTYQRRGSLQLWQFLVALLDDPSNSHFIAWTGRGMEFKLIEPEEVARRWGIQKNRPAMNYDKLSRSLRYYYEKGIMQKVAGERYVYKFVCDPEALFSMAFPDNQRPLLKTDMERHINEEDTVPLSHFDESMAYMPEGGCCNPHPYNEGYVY
ETV5, sequence (P41161 whole entry, the tested form may be a part): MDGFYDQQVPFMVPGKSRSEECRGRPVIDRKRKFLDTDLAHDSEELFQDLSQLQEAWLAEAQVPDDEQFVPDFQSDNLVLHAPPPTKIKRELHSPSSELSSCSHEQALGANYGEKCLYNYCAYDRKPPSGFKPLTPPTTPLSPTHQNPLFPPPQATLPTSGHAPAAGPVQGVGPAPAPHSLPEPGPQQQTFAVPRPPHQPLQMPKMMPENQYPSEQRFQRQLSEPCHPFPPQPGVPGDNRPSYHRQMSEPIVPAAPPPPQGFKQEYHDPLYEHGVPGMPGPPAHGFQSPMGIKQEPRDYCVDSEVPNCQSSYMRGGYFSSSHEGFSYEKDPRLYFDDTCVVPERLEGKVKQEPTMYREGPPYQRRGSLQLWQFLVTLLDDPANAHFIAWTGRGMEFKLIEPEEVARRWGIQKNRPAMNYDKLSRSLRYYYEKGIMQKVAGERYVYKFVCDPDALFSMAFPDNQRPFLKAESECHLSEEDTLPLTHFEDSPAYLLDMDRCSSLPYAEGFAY

For the sequence TTGAAC, the binding signal was 1.05 fold enrichment (6-mer frequency, TF over GST control) in test [1]; 1.02 fold enrichment (6-mer frequency, TF over GST control) in test [2]; 1.06 fold enrichment (6-mer frequency, TF over GST control) in [3]; 1.12 fold enrichment (6-mer frequency, TF over GST control) in [4]; 1.32 fold enrichment (6-mer frequency, TF over GST control) in test [5]; 1.27 fold enrichment (6-mer frequency, TF over GST control) in test [6]. Further, the binding signal is 1.03 fold enrichment (6-mer frequency, TF over GST control) in test [7] and 1.08 fold enrichment (6-mer frequency, TF over GST control) in test [8].

In the case of TGCTAC, the binding signal in test [9] was 1.36 fold enrichment (6-mer frequency, TF over GST control); in [1], 1.25 fold enrichment (6-mer frequency, TF over GST control); in [2] it was 1.03 fold enrichment (6-mer frequency, TF over GST control); in test [3], 1.41 fold enrichment (6-mer frequency, TF over GST control); in test [4], 1.23 fold enrichment (6-mer frequency, TF over GST control); in test [5], 1.4 fold enrichment (6-mer frequency, TF over GST control). For the same sequence, the binding signal in [6] is 1.24 fold enrichment (6-mer frequency, TF over GST control); in test [10] it was 1.25 fold enrichment (6-mer frequency, TF over GST control); in test [8] it was 1.42 fold enrichment (6-mer frequency, TF over GST control).

Regarding CGTTCC, the binding signal in test [9] is 1.5 fold enrichment (6-mer frequency, TF over GST control); in test [1] it was 1.47 fold enrichment (6-mer frequency, TF over GST control); in test [2], 1.44 fold enrichment (6-mer frequency, TF over GST control); in [3], 1.51 fold enrichment (6-mer frequency, TF over GST control); in [4], 1.47 fold enrichment (6-mer frequency, TF over GST control); in test [5], 1.31 fold enrichment (6-mer frequency, TF over GST control). Also, the binding signal in [6] was 1.33 fold enrichment (6-mer frequency, TF over GST control); in [10] it was 1.27 fold enrichment (6-mer frequency, TF over GST control); in test [8] it was 1.47 fold enrichment (6-mer frequency, TF over GST control).

On to GATACT, for which the binding signal in [9] was 1.1 fold enrichment (6-mer frequency, TF over GST control); in [1] it was 1.07 fold enrichment (6-mer frequency, TF over GST control); in test [2] it was 1.07 fold enrichment (6-mer frequency, TF over GST control); in test [3] it was 1.05 fold enrichment (6-mer frequency, TF over GST control); in [4], 1.18 fold enrichment (6-mer frequency, TF over GST control); in [5], 1.18 fold enrichment (6-mer frequency, TF over GST control). Also, the binding signal was 1.02 fold enrichment (6-mer frequency, TF over GST control) in [6]; 1.07 fold enrichment (6-mer frequency, TF over GST control) in test [7]; 1.1 fold enrichment (6-mer frequency, TF over GST control) in test [8].

Take GAAAGA: the binding signal in [1] was 1.04 fold enrichment (6-mer frequency, TF over GST control); in test [2] it was 1.4 fold enrichment (6-mer frequency, TF over GST control); in test [3], 1.05 fold enrichment (6-mer frequency, TF over GST control); in test [4], 1.07 fold enrichment (6-mer frequency, TF over GST control); in [5] it was 1.01 fold enrichment (6-mer frequency, TF over GST control); in test [6], 1.07 fold enrichment (6-mer frequency, TF over GST control). Moreover, the binding signal was 1.01 fold enrichment (6-mer frequency, TF over GST control) in test [7] and 1.03 fold enrichment (6-mer frequency, TF over GST control) in test [8].

Take GAAAAC: the binding signal is 1.08 fold enrichment (6-mer frequency, TF over GST control) in [9]; 1.13 fold enrichment (6-mer frequency, TF over GST control) in test [1]; 1.08 fold enrichment (6-mer frequency, TF over GST control) in [2]; 1.21 fold enrichment (6-mer frequency, TF over GST control) in test [3]; 1.12 fold enrichment (6-mer frequency, TF over GST control) in [4]; 1.16 fold enrichment (6-mer frequency, TF over GST control) in test [5]. The binding signal in test [6] was 1.04 fold enrichment (6-mer frequency, TF over GST control); in test [10], 1.08 fold enrichment (6-mer frequency, TF over GST control); in test [8], 1.13 fold enrichment (6-mer frequency, TF over GST control).

On to CGATAC, for which the binding signal is 1.14 fold enrichment (6-mer frequency, TF over GST control) in test [9]; 1.13 fold enrichment (6-mer frequency, TF over GST control) in [1]; 1.01 fold enrichment (6-mer frequency, TF over GST control) in [2]; 1.34 fold enrichment (6-mer frequency, TF over GST control) in test [3]; 1.25 fold enrichment (6-mer frequency, TF over GST control) in test [4]; 1.15 fold enrichment (6-mer frequency, TF over GST control) in [5]. Further, the binding signal in test [6] is 1.18 fold enrichment (6-mer frequency, TF over GST control); in test [10], 1.14 fold enrichment (6-mer frequency, TF over GST control); in test [8] it was 1.13 fold enrichment (6-mer frequency, TF over GST control).

For the sequence CGTCCT, the binding signal in test [9] was 1.38 fold enrichment (6-mer frequency, TF over GST control); in test [1] it was 1.32 fold enrichment (6-mer frequency, TF over GST control); in test [2] it was 1.08 fold enrichment (6-mer frequency, TF over GST control); in test [3], 1.27 fold enrichment (6-mer frequency, TF over GST control); in test [4], 1.44 fold enrichment (6-mer frequency, TF over GST control); in test [5], 1.4 fold enrichment (6-mer frequency, TF over GST control). Also, the binding signal was 1.66 fold enrichment (6-mer frequency, TF over GST control) in test [6]; 1.31 fold enrichment (6-mer frequency, TF over GST control) in [10]; 1.24 fold enrichment (6-mer frequency, TF over GST control) in test [8].

The record behind these values is paper PMC7862700, “An all-to-all approach to the identification of sequence-specific readers for epigenetic DNA modifications on cytosine”.
